Laboratory results reported in PubChem BioAssay (Tox21).
Records with an inconclusive call do not appear. The source made the active and inactive calls. Unless noted, calls come from the whole dose curve; as a rule, active = well fitted curve in the direction sought with a large enough effect in the repeat runs; inconclusive = weak or mixed curves; inactive = no such curve, though single readings can be large; an effect the other way counts as inactive or inconclusive.

Columns and labels:
[1] = A CellTox Green Cytotoxicity Assay to monitor cytotoxicity in HepG2 cells - 8 hour (AID 1224890); note: nearly all actives have a fitted effect of over 45% in size
Procedure, shortened: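 Real-time, homogeneous cytotoxicity readout: dead-cell DNA staining by CellTox Green in HepG2 monolayers, fluorescence measured at timed intervals up to 40 h of continuous compound exposure.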

[2] = qHTS assay to identify small molecule antagonists of the estrogen receptor alpha (ER-alpha) signaling pathway using the BG1 cell line in the presence of 0.1 nM 17-beta-estradiol - cell viability counter screen (AID 1259241); note: nearly all actives have a fitted effect of over 40% in size
Procedure, shortened: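 Cells were plated and left 24 hr, compounds in DMSO were pinned in, 17beta-estradiol was added to 0.1 nM final, and after 22 hr CellTiter-Fluor reagent was added for 30 min before fluorescence was read.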

[3] = qHTS assay to identify small molecule antagonists of the androgen receptor (AR) signaling pathway using the MDA cell line in the presence of 0.5 nM R1881 - cell viability counter screen (AID 1259242); note: nearly all actives have a fitted effect of over 45% in size
Procedure, shortened: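 Cytotoxicity toward MDA-kb2 cells is measured by CellTiter-Fluor live-cell protease fluorescence after 16 hr compound exposure at 37C in the presence of 0.5 nM R1881 stimulator.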

[4] = target: Estrogen receptor (Homo sapiens) (UniProt P03372); assay: qHTS assay to identify small molecule antagonists of the estrogen receptor alpha (ER-alpha) signaling pathway using the BG1 cell line in the presence of 0.1 nM 17-beta-estradiol (AID 1259244); note: nearly all actives have a fitted effect of over 50% in size
Procedure, shortened: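 After 5 days in hormone-depleted medium (charcoal-stripped serum, no phenol red), VM7Luc4E2 cells were seeded, incubated 24 h, then co-treated with compound and 0.1 nM (final) estradiol for 22 h before luminescence detection.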

[5] = qHTS assay to identify small molecule HDAC inhibitors (AID 1259364); note: top concentration of the series differs between compounds; nearly all actives have a fitted effect of over 45% in size
Procedure, shortened: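 Homogeneous cell-based luminescent assay of endogenous class I/II HDAC activity; HCT-116 cells, 2 h compound exposure, 30 min HDAC-Glo development at RT.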

[6] = qHTS assay to identify small molecule HDAC inhibitors - cell viability counter screen (AID 1259365); note: series mostly up to about 92 µM; nearly all actives have a fitted effect of over 50% in size
Procedure, shortened: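 Counter screen in wild-type HCT-116 cells: compounds dissolved in DMSO are pin-transferred onto overnight-plated cells and left 2hr at 37C. ATP-based CellTiter-Glo luminescence then measures viable cells.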

[7] = qHTS assay to identify small molecule agonists of the sonic hedgehog signaling (Shh) pathway - cell viability counter screen (AID 1259366); note: nearly all actives have a fitted effect of over 50% in size
Procedure, shortened: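 Cells are plated at 2,000 per well and left 4hr at 37C, 5% CO2 before compound addition. After 23hr of treatment, CellTiter-Fluor reagent is added for 1hr at 37C and fluorescence is measured.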

[8] = qHTS assay to identify small molecule antagonists of the sonic hedgehog signaling (Shh) pathway - cell viability counter screen (AID 1259367); note: nearly all actives have a fitted effect of over 55% in size
Procedure, shortened: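 Cells: 3T3 Gli1-Luc, 2,000/well, 4 hr pre-incubation. Compounds in DMSO, then conditioned medium. Incubation 24 hr, 37C, 5% CO2. CellTiter-Fluor at 23 hr, 1 hr, fluorescence.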

[9] = qHTS assay to identify small molecule phospholipidosis (PLD) inducers (AID 1259344; active = well fitted curve in the direction sought with a large enough effect; an effect the other way counts as inactive or inconclusive)
Procedure, shortened: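 Phospholipidosis is scored by imaging LipidTOX-stained pits in HepG2 cells exposed to compound for 24 h at 37 C; pit counts and integrated intensities per well and per cell serve as outputs.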
% is set by controls: 0 for no effect and ±100 for the full control effect.

Sequence of Estrogen receptor (Homo sapiens) (P03372 whole entry, looked up): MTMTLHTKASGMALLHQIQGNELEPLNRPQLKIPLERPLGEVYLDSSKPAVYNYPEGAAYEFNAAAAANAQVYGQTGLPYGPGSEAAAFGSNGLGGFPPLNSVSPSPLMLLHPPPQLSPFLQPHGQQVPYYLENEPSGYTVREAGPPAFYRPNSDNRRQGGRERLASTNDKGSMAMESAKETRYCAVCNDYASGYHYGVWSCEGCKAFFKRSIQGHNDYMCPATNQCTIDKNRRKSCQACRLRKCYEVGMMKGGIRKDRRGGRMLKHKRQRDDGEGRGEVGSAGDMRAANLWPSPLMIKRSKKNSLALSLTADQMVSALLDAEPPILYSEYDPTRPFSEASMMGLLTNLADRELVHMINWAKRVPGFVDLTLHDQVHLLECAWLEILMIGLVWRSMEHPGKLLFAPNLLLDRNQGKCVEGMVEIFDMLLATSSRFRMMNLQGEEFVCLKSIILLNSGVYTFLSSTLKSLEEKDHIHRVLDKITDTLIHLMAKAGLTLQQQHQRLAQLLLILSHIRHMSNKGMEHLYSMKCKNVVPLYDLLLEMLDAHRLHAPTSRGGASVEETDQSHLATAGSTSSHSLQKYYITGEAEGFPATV

CCCC(=O)C(C)=O
inactive: outcome [1] | Potency [2] | outcome [3] | Potency [4] | Potency [5] | outcome [6] | Potency [7] | Potency [8]

CC(=O)Nc1cccc(C)c1
inactive: outcome [1] | Potency [2] | outcome [3] | Potency [5] | outcome [6] | Potency [7]

O=C(O)c1ccc(Cl)cc1Cl
inactive: outcome [1] | Potency [2] | outcome [3] | Potency [4] | outcome [6] | Potency [7]

CCCCNC1CC(C)(C)NC(C)(C)C1
inactive: outcome [1] | Potency [2] | outcome [3] | Potency [4] | Potency [5] | outcome [6] | Potency [7] | Potency [8]

OC[C@H](Cc1cccc(O)c1)[C@H](CO)Cc1cccc(O)c1
inactive: outcome [1] | Potency [2] | outcome [3] | Potency [5] | outcome [6] | Potency [7]

CCn1ccc(NS(=O)(=O)c2ccc(N)cc2)nc1=O
inactive: outcome [1] | Potency [2] | outcome [3] | Potency [4] | Potency [5] | outcome [6] | Potency [7] | Potency [8]

CC(=O)N[C@@H](CCC(=O)O)C(=O)O
inactive: outcome [1] | Potency [2] | outcome [3] | outcome [9] | Potency [5] | outcome [6] | Potency [7] | Potency [8]

N[C@@H](CCC(=O)N[C@@H](CS)C(=O)NCC(=O)O)C(=O)O
inactive: cytotoxicity increase [1] -6.34% [at 15.8 µM] | activity change, negative = cytotoxicity [2] -2.09% [at 19 µM] | viability change, negative = cytotoxic [3] 1.98% [at 19 µM] | outcome [9] | activity change, negative = inhibition [5] -2.25% [at 19 µM] | activity change, negative = cytotoxicity [6] 2.26% [at 19 µM] | viability change, negative = cytotoxic [7] -6.52% [at 19 µM] | viability change, negative = cytotoxic [8] 0.577% [at 19 µM]

CC(COC(C)(C)C)OCCCO (stereo not drawn)
inactive: outcome [1] | Potency [2] | outcome [3] | Potency [5] | outcome [6] | Potency [7] | Potency [8]

Cc1cc(NC(=O)C2=C(O)c3ccccc3S(=O)(=O)N2C)no1
inactive: outcome [1] | Potency [2] | outcome [3] | outcome [9] | Potency [5] | outcome [6] | Potency [7]

CCCCCCCCC(=O)Cl
inactive: outcome [1] | Potency [2] | outcome [3] | Potency [4] | Potency [5] | outcome [6] | Potency [7] | Potency [8]

CC(=O)/C=C/C1C(C)=CCC(C)C1(C)C (stereo not drawn)
inactive: outcome [1] | Potency [2] | outcome [3] | Potency [4] | Potency [5] | outcome [6] | Potency [7] | Potency [8]

CN(C)c1ccc(C=O)cc1
inactive: outcome [1] | Potency [2] | outcome [3] | Potency [4] | outcome [6] | Potency [7] | Potency [8]

C=C(C)C(=O)OCC(C)(C)COC(=O)C(=C)C
inactive: outcome [1] | Potency [2] | outcome [3] | Potency [4] | Potency [5] | outcome [6] | Potency [7] | Potency [8]

COC(=O)C1CC(=O)C(C(=O)OC)CC1=O (stereo not drawn)
inactive: cytotoxicity increase [1] -5.53% [at 6.97 µM] | activity change, negative = cytotoxicity [2] 7.13% [at 8.39 µM] | viability change, negative = cytotoxic [3] 1.05% [at 8.39 µM] | activity change, negative = inhibition [5] -0.18% [at 8.39 µM] | activity change, negative = cytotoxicity [6] 0.106% [at 8.39 µM] | viability change, negative = cytotoxic [7] 11.2% [at 8.39 µM]

COC(=O)CCc1ccc(OCC(O)CNC(C)C)cc1 (stereo not drawn)
inactive: outcome [1] | Potency [2] | outcome [3] | outcome [9] | Potency [5] | outcome [6] | Potency [7] | Potency [8]

COC(=O)CCCCCCCC(=O)OC
inactive: outcome [1] | Potency [2] | outcome [3] | Potency [4] | Potency [5] | outcome [6] | Potency [7] | Potency [8]

CC(C)C[C@H](NC(=O)CNC(=O)[C@H](Cc1ccc(O)cc1)NC(=O)[C@H](CO)NC(=O)[C@H](Cc1c[nH]c2ccccc12)NC(=O)[C@H](Cc1cnc[nH]1)NC(=O)[C@@H]1CCC(=O)N1)C(=O)N[C@@H](CCCN=C(N)N)C(=O)N1CCC[C@H]1C(=O)NCC(N)=O (stereo in doubt)
inactive: outcome [1] | Potency [2] | outcome [3] | outcome [9] | Potency [5] | outcome [6] | Potency [7] | Potency [8]

NCCS
inactive: outcome [1] | Potency [2] | outcome [3] | outcome [9] | Potency [5] | outcome [6] | Potency [7] | Potency [8]

N[C@@H](COP(=O)(O)O)C(=O)O
inactive: cytotoxicity increase [1] 3.11% [at 15.8 µM] | activity change, negative = cytotoxicity [2] 0.527% [at 19 µM] | viability change, negative = cytotoxic [3] 4.56% [at 19 µM] | outcome [9] | activity change, negative = inhibition [5] -0.0158% [at 19 µM] | activity change, negative = cytotoxicity [6] 0.384% [at 19 µM] | viability change, negative = cytotoxic [7] -4.16% [at 19 µM] | viability change, negative = cytotoxic [8] 5.61% [at 19 µM]

CCCCNc1ccc(C(=O)OCCN(C)C)cc1
inactive: outcome [1] | Potency [2] | outcome [3] | outcome [9] | Potency [5] | outcome [6] | Potency [7] | Potency [8]

FC(F)(F)c1ccccc1-n1ccnc1
inactive: outcome [1] | Potency [2] | outcome [3] | outcome [9] | Potency [5] | outcome [6] | Potency [7] | Potency [8]

CCCCCCOc1ccccc1C(N)=O
inactive: outcome [1] | Potency [2] | outcome [3] | outcome [9] | outcome [6] | Potency [7] | Potency [8]

Cc1[nH]cnc1-c1ccc(Cl)cc1
inactive: outcome [1] | Potency [2] | outcome [3] | Potency [4] | outcome [6] | Potency [7]
